Compound activity: PubChem BioAssay, Broad Institute
Compounds with a hit are over-represented: about 3.8% of the library has one in this group of screens.
esBAF inh: Bmi1 luciferase reporter increase in mESCs, primary screen, esBAF inhibitor project, mouse ES cells, Bmi1 luciferase knock-in, single point; 24 h; 100% = twice the neutral-well signal; reporter increase, % at 12.5 µM; 350,000 tested, 2% active; in the data active = activation above about 40%; inconclusive = no clear call, values can overlap the other calls;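 note: a rise in the Bmi1 reporter signal indicates esBAF inhibition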
MITF act: activators of MITF-driven TRPM1 promoter reporter, primary screen, cell-based, SK-MEL-5, luciferase, single point. activation, % at 12.5 µM. 300,000 tested, 0.75% active. AID 588334, 2011. SK-MEL-5 TRPM1-promoter luciferase, 24 h; % of positive control, neutral wells = 0;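 active = mean activation of at least 80% with every replicate also reaching 80%; inconclusive = mean reaches 80% but some replicate falls short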
HSF-1 act: HSF-1 activators, primary screen, NIH3T3-HGL cells, MG132 stress, luminescence, single point; NIH3T3-HGL HSF-1 luciferase reporter, 8 h; 100% = twice DMSO control signal; activation, % at 9 µM; 300,000 tested, 1.7% active;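 active = mean replicate activation of at least 50% with a set share of replicates each reaching 50%; inconclusive = only one of those two conditions met; inactive = mean below 50% and too few replicates reaching it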
HSF1 inhib: HSF1 inhibitors in luciferase reporter cells, primary screen, cell-based, NIH3T3, luminescence; NIH3T3-HGL HSE-luciferase, MG132-induced, luminescence 8 h; stronger effect = lower value; activity change, negative = inhibition, % at 7.5 µM (by protocol); 300,000 tested, 0.77% active;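 active = more than half of replicate wells show activity change below -50%, luminescence cut by over half; inconclusive = some wells, but at most half, below -50%; inactive = no replicate well below -50%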;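 note: luciferase reports HSF-1 transcriptional activity via heat shock element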
Wnt act: Wnt/beta-catenin pathway activators, primary screen, cell-based, plate reader, single point; Wnt/beta-catenin reporter cell assay, activator; activation, % at 9.35 µM; 300,000 tested, 1.2% active; AID 743398, 2014; in the data active = activation above about 30%, passing the limit was not always enough; inconclusive = no clear call, values can overlap the other calls
Ring1 derepress: Ring1 mRNA increase in mouse ESCs, confirmation, esBAF inhibitor project, cell-based, mouse ESC, RT-qPCR, cherry-pick; shares compounds with esBAF inh; mouse ESC E14, Ring1 mRNA RT-qPCR fold change; fold change at 33 µM; 550 tested, under 10 active; AID 743176, 2013;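 active = Ring1 gene expression raised more than 2-fold over untreated cells in both replicates at either tested dose; inconclusive = only one replicate above 2-fold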;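 note: Ring1 transcript normalised to actin housekeeping signal by TaqMan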
esBAF Fgf4 qPCR: Fgf4 mRNA decrease in mouse ESCs, confirmation, esBAF inhibitor project, cell-based, mouse ESC, RT-qPCR, cherry-pick; shares compounds with esBAF inh; mouse ESC E14, Fgf4 mRNA qPCR fold change; stronger effect = lower value; Fgf4 expression fold change at 33 µM; 550 tested, 4% active; AID 743177, 2013;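 active = Fgf4 expression under 0.8 fold of control in both repeat measurements at one or both tested doses; inconclusive = under 0.8 fold in just a single repeat measurement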;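 note: Fgf4 transcript normalised to actin in duplex TaqMan qPCR; cells exposed to compound for 24 h before lysis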
esBAF Bmi1 qPCR: esBAF inhibition via Bmi1 de-repression, confirmation, cell-based, RT-qPCR, mouse ESC, single point, cherry-pick | 550 tested, under 10 active | shares compounds with esBAF inh | fold change at 33 µM | AID 743180, 2013 | mouse ESE14 ES cells, Bmi1 mRNA qPCR fold; stronger effect = higher value;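 active = Bmi1 expression fold change above 6 at either tested concentration, seen in replicate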
A549 tox SP: A549 cell cytotoxicity, cytotoxicity control, plate reader, single point, cherry-pick; AID 743188, 2013; shares compounds with esBAF inh; 550 tested, under 10 active; cell viability change % (negative = cytotoxic), % at 25 µM, hits read low; call rule not given here
HepG2 cytotox SP: HepG2 cell cytotoxicity, cytotoxicity control, plate reader, single point, cherry-pick | shares compounds with esBAF inh | stronger effect = lower value | activity change, negative = inhibition, % at 25 µM | 550 tested, 4% active | AID 743189, 2013; in the data active = activity change below about -50%
HEK293 cytotox SP: HEK293 cell cytotoxicity, cytotoxicity control, plate reader, single point, cherry-pick; shares compounds with esBAF inh; activity change, negative = inhibition, % at 25 µM, hits read low; 550 tested, 3% active; in the data active = activity change below about -38%, passing the limit was not always enough
Each line names hits and unclear results; the compound was inactive in the other large screens (follow-up assays come after a bar, where shown).

CC(=O)c1c(C)[nH]c(C(=O)OCc2c(F)cccc2Cl)c1C	none
O=C(C[C@H]1CC[C@@H]2[C@H](COC[C@@H](O)CN2C(=O)c2cnccn2)O1)NCc1ccc(F)cc1	none (no result: MITF act, HSF-1 act, HSF1 inhib, Wnt act)
CC(=O)Nc1ccc(C(=O)NNC(=O)c2ccc(Cl)cc2)cc1	none (no result: MITF act)
C[C@@H]1CCCCO[C@H](CN(C)C(=O)c2ccncc2)[C@H](C)CN([C@@H](C)CO)C(=O)c2cc(NS(=O)(=O)c3ccc(Cl)cc3)ccc2O1	none (no result: MITF act, HSF-1 act, HSF1 inhib, Wnt act)
COc1ccc(NC(=O)Nc2cc(C)ccc2F)cc1	esBAF inh 123, MITF act 101 | Ring1 derepress inactive | esBAF Fgf4 qPCR inactive | esBAF Bmi1 qPCR inactive | A549 tox SP inactive | HepG2 cytotox SP inactive | HEK293 cytotox SP inactive
CC(=O)NN1C(=O)/C(=C\c2ccc(O)cc2)SC1=S	none
CC(=O)c1cccc(N/C=C\C(=O)c2ccc(C)cc2)c1	none (no result: esBAF inh, Wnt act)
CC1CCN(C(=O)CCc2nnc(-c3ccccc3)o2)CC1	esBAF inh 74, Wnt act inconclusive | Ring1 derepress inactive | esBAF Fgf4 qPCR inactive | esBAF Bmi1 qPCR inactive | A549 tox SP inactive | HepG2 cytotox SP inactive | HEK293 cytotox SP inactive
COc1ccc2nc3ccccc3[n+]([O-])c2c1	esBAF inh 72 (no result: HSF-1 act, HSF1 inhib) | Ring1 derepress inactive | esBAF Fgf4 qPCR inactive | esBAF Bmi1 qPCR inactive | A549 tox SP inactive | HepG2 cytotox SP inactive | HEK293 cytotox SP inactive
COc1ccc(Cc2nc(-c3cccc(C)c3)no2)cc1	esBAF inh 58 | Ring1 derepress inactive | esBAF Fgf4 qPCR inactive | esBAF Bmi1 qPCR inactive | A549 tox SP inactive | HepG2 cytotox SP inactive | HEK293 cytotox SP inactive
O=C(N/N=C/c1ccccc1)c1ccc(NC(=O)c2ccc(F)cc2)cc1	esBAF inh 58 | Ring1 derepress inactive | esBAF Fgf4 qPCR inactive | esBAF Bmi1 qPCR inactive | A549 tox SP inactive | HepG2 cytotox SP inactive | HEK293 cytotox SP inactive
O=C(Nc1cccc(O)c1)c1ccc(Br)cc1	esBAF inh 57 (no result: Wnt act) | Ring1 derepress inactive | esBAF Fgf4 qPCR inactive | esBAF Bmi1 qPCR inactive | A549 tox SP inactive | HepG2 cytotox SP inactive | HEK293 cytotox SP inactive
Cc1cccn2c(=O)c3cc(S(=O)(=O)c4ccccc4)c(=N)n(Cc4ccco4)c3nc12	none
CCn1cnc2c(NCCc3cccnc3)nc(C#N)nc21	none (no result: esBAF inh, HSF-1 act, HSF1 inhib)
Cc1cccc(-c2noc(Cc3ccc(Cl)cc3)n2)c1	esBAF inh 87 | Ring1 derepress inactive | esBAF Fgf4 qPCR inconclusive | esBAF Bmi1 qPCR inactive | A549 tox SP inactive | HepG2 cytotox SP inactive | HEK293 cytotox SP inactive
COC(=O)CSc1nc2cc(C)cc(C)c2cc1C#N	none (no result: Wnt act)
C[C@@H]1CN([C@@H](C)CO)C(=O)c2cc(NS(=O)(=O)c3ccc(Cl)cc3)ccc2O[C@@H]1CN(C)Cc1ccc(-c2ccccc2)cc1	none (no result: MITF act, HSF-1 act, HSF1 inhib, Wnt act)
O=C(/C=N/NC(=O)c1ccc(Cl)cc1Cl)c1ccccc1	esBAF inh 59, HSF-1 act 57, Wnt act 49 | Ring1 derepress inactive | esBAF Fgf4 qPCR inactive | esBAF Bmi1 qPCR inactive | A549 tox SP inactive | HepG2 cytotox SP inactive | HEK293 cytotox SP inactive
O=C(Nc1ccc(F)cc1)c1ccccc1F	esBAF inh 85, MITF act 82 | Ring1 derepress inactive | esBAF Fgf4 qPCR inactive | esBAF Bmi1 qPCR inactive | A549 tox SP inactive | HepG2 cytotox SP inactive | HEK293 cytotox SP inactive
CC(=O)Nc1ccc(C(=O)Nc2ccc3c(c2)OCCO3)cc1	none
CCCCc1nc2cc(C(=O)N3CCN(c4nc(C)cnc4C)CC3)ccc2o1	esBAF inh 64, MITF act inconclusive | Ring1 derepress inactive | esBAF Fgf4 qPCR inactive | esBAF Bmi1 qPCR inactive | A549 tox SP inactive | HepG2 cytotox SP inactive | HEK293 cytotox SP inactive
O=C1CCCc2cc3c(ccc4ccccc43)cc21	esBAF inh 75 (no result: HSF-1 act, HSF1 inhib) | Ring1 derepress inactive | esBAF Fgf4 qPCR inactive | esBAF Bmi1 qPCR inactive | A549 tox SP inactive | HepG2 cytotox SP inactive | HEK293 cytotox SP inactive
CC(=O)Oc1ccc2cc(-c3ccccc3)c(=O)oc2c1	esBAF inh 60 | Ring1 derepress inactive | esBAF Fgf4 qPCR inactive | esBAF Bmi1 qPCR inactive | A549 tox SP inactive | HepG2 cytotox SP inactive | HEK293 cytotox SP inactive
Cc1ccc(NC(=O)C2CCCN(c3ncccn3)C2)cc1C (configuration not stated)	esBAF inh 55 | Ring1 derepress inactive | esBAF Fgf4 qPCR inactive | esBAF Bmi1 qPCR inactive | A549 tox SP inactive | HepG2 cytotox SP inactive | HEK293 cytotox SP inactive
O=C(COc1ccccc1)N/N=C/c1cc2c(cc1[N+](=O)[O-])OCO2	none
O=C(NC(=O)c1ccc(Cl)cc1)Nc1ccc(-c2cnco2)cc1	none (no result: esBAF inh, MITF act, Wnt act)
C=CCNc1nc(NCc2cccc(OC)c2)c2sc(-c3ccccc3)cc2n1	esBAF inh 71 (no result: MITF act, HSF-1 act, HSF1 inhib) | Ring1 derepress 3.7 | esBAF Fgf4 qPCR 0.3 | esBAF Bmi1 qPCR 17 | A549 tox SP inactive | HepG2 cytotox SP inactive | HEK293 cytotox SP -66
Cc1cc(C)c2c(N)c(C(=O)Nc3ccccc3Br)sc2n1	esBAF inh 61 | Ring1 derepress inactive | esBAF Fgf4 qPCR inactive | esBAF Bmi1 qPCR inactive | A549 tox SP inactive | HepG2 cytotox SP inactive | HEK293 cytotox SP inactive
CC(=O)Nc1ccc2nc(SCC(=O)Nc3ccc(N4CCOCC4)c(Cl)c3)sc2c1	esBAF inh 48, Wnt act inconclusive (no result: MITF act) | Ring1 derepress inactive | esBAF Fgf4 qPCR inactive | esBAF Bmi1 qPCR inactive | A549 tox SP inactive | HepG2 cytotox SP inactive | HEK293 cytotox SP inactive
C[C@@H]1CN([C@@H](C)CO)C(=O)c2cc(NS(=O)(=O)c3cn(C)cn3)ccc2O[C@@H](C)CCCCO[C@H]1CN(C)C(=O)c1ccccc1	none (no result: MITF act, HSF-1 act, HSF1 inhib, Wnt act)
